In PubChem BioAssay (NCI):
About 83,000 compounds went through this panel and 20% of them were active in at least one assay; those are over-represented in the sample as a whole.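 Interpretation: 100, growth as untreated; towards 0, rising growth inhibition; 0, no net growth; 0 to -100, cell death. Compounds scoring below 10 were considered active.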 Values without a mark were called inactive. The source made the active and inactive calls.

Experiments:
Assay in all cases: NCI-60 one-dose screen, 48 h (100 = growth as untreated, 0 = no growth, -100 = all killed)
A549/ATCC NSCLC = details: 10 µM unless noted
786-0 renal = details: 10 µM unless noted
DU-145 prostate = details: 10 µM unless noted
SF-268 CNS = details: 10 µM unless noted
SF-539 CNS = details: 10 µM unless noted
UACC-257 melanoma = details: 10 µM unless noted
M14 melanoma = details: 10 µM unless noted
HCT-15 colon = details: 10 µM
HT29 colon = details: 10 µM unless noted
PC-3 prostate = details: 10 µM unless noted
UACC-62 melanoma = details: 10 µM unless noted
SK-MEL-28 melanoma = details: 10 µM unless noted
TK-10 renal = details: 10 µM unless noted
HL-60(TB) leukemia = details: 10 µM unless noted
OVCAR-8 ovarian = details: 10 µM unless noted
OVCAR-5 ovarian = details: 10 µM unless noted
OVCAR-3 ovarian = details: 10 µM unless noted
NCI/ADR-RES ovarian = details: 10 µM unless noted
BT-549 breast = details: 10 µM
MCF7 breast = details: 10 µM unless noted

SMILES	growth (A549/ATCC NSCLC)	growth (786-0 renal)	growth (DU-145 prostate)	growth (SF-268 CNS)	growth (SF-539 CNS)	growth (UACC-257 melanoma)	growth (M14 melanoma)	growth (HCT-15 colon)	growth (HT29 colon)	growth (PC-3 prostate)	growth (UACC-62 melanoma)	growth (SK-MEL-28 melanoma)	growth (TK-10 renal)	growth (HL-60(TB) leukemia)	growth (OVCAR-8 ovarian)	growth (OVCAR-5 ovarian)	growth (OVCAR-3 ovarian)	growth (NCI/ADR-RES ovarian)	growth (BT-549 breast)	growth (MCF7 breast)
ClCCN(CCCl)C(c1ccccc1)c1ccc(Cl)cc1 (stereo unspecified)	88.9%	87.5%	69.5%	61.5%	71.7%	90.9%	90.4%	82.9%	63%	52%	63.8%	102%	81.1%	15.1%	77.7%	118%	91.9%	79%	93.7%	–
C/C1=C/C(=O)O[C@@H]2C[C@@H](CC[C@H](C)/C=C\C=C\CC1)O[C@@](OCCc1ccccc1)([C@@H]1CSC(=O)N1)C2	15.4%	9.36% (active)	-2.11% (active)	-42.9% (active)	9.84% (active)	-3.39% (active)	38.5%	46.3%	8.63% (active)	18.3%	24.3%	–	-68.1% (active)	90.6%	46.2%	11.2%	-48.7% (active)	48.4%	-43% (active)	–
CC[C@]12C=CCN3CC[C@@]4(c5ccc(OC)cc5N(C)[C@H]4[C@@](O)(C(=O)OC)[C@@H]1OC(=O)CCCN1CCN(CCCC(=O)O[C@@H]4[C@]5(CC)C=CCN6CC[C@@]7(c8ccc(OC)cc8N(C)[C@H]7[C@@]4(O)C(=O)OC)[C@@H]65)CC1)[C@@H]32	-81.4% (active)	-81.9% (active)	-90.6% (active)	-82.6% (active)	-95.5% (active)	-87.6% (active)	-80.6% (active)	-74.3% (active)	-81.3% (active)	-80.3% (active)	-87.7% (active)	-91.6% (active)	–	-66.6% (active)	-71.1% (active)	-87.8% (active)	-85.2% (active)	-40.6% (active)	-88.3% (active)	-83.8% (active)
CC(=O)O[C@@H]1C2=C(C)C3(CC3)[C@@](C)(O)C(=O)C2=C[C@@]1(C)CO	6.08% (active)	0.386% (active)	5.53% (active)	6.35% (active)	-33.1% (active)	-34.7% (active)	-48.6% (active)	0.741% (active)	5.12% (active)	6.46% (active)	-69.8% (active)	-28.8% (active)	4.18% (active)	-4.61% (active)	7.82% (active)	4.7% (active)	-9.99% (active)	-5.59% (active)	-32.6% (active)	1.42% (active)
Oc1ccc(Br)cc1CN1CCN(Cc2ccc(Cl)cc2)CC1	62.3%	107%	88.5%	64.2%	92.9%	86.7%	85.9%	59.7%	70.2%	54%	50.7%	88.2%	106%	47.5%	60.6%	97.7%	67.8%	82.2%	86.3%	34.5%
O=C(O)C1(Br)CC12c1ccccc1-c1ccccc12 (stereo unspecified)	98.4%	101%	111%	100%	103%	94.8%	102%	101%	104%	100%	103%	114%	88%	94%	99.6%	104%	103%	104%	94.9%	93.4%
COc1ccc(NP2(=O)OCC(C)(N)CO2)cc1 (stereo unspecified)	93.6%	101%	102%	96.2%	100%	97.6%	101%	89.3%	98.7%	84.5%	99.9%	114%	93.2%	95%	101%	102%	107%	98.2%	77%	99.6%
